“And” between values parts separate entries of the source, which are not always exact repeats. Identical values can stand only once. Inconclusive results are not listed. The source made the active and inactive calls. Unless noted, calls follow the shape of the dose curve; as a rule, active = well fitted curve in the direction sought with a large enough effect; inconclusive = small, poorly fitted or top-dose-only effect, or another doubt; inactive = no such curve, though single readings can be large; an effect the other way counts as inactive or inconclusive.
Legend:
[1] = Validation of Assay for Modulators of Lamin A Splicing (AID 1459; active = well fitted curve in the direction sought with a large enough effect in the signal ratio; the % refers to the signal ratio;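 also: cells exposed to compound for two days before reading; 0% is about no effect; ratio rise marks activators and ratio drop marks inhibitors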)
Summary of the method: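 HeLa S3 lamin A-EGFP/DsRed2 stable clone, 600 cells/well, Opti-MEM 2% FBS; compounds by pin tool; 48 hrs, 37 °C/5% CO2; Acumen 488 nm scan, objects 10-100 um; GFP/RFP intensity ratio.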

[2] = qHTS Assay for Lipid Storage Modulators (AID 1519; calls by dose curve; as to activity change, negative = inhibition: % is scaled to controls: 0 for no effect and ±100 for the full control effect); details: Drosophila S3 cells, BODIPY lipid droplet/cell ratio, laser cytometry, cells loaded with oleic acid; for activity change, negative = inhibition: at 57.5 µM (top of the series)
Summary of the method: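 Cells seeded at 5,000 per well were treated with compounds over a concentration series and loaded with oleic acid (400 uM, as added). Lipid droplet fluorescence (488 nm excitation, 500-530 nm channel) was read by laser-scanning cytometry and normalized to 20 uM Triacsin C.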

[3] = biological target: DNA repair nuclease/redox regulator APEX1 (Homo sapiens) (UniProt P27695); test: qHTS Validation Assay for Inhibitors of the Human Apurinic/apyrimidinic Endonuclease 1 (APE1) (AID 1705; also: potency is read from the fitted curve at half-maximal effect;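 as to activity change, negative = inhibition: TAMRA fluorescence gain over two minutes as APE1 cuts a quenched THF abasic duplex; % is scaled to controls: 0 for no effect and ±100 for the full control effect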)
Summary of the method: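 qHTS, 1536-well. APE1 + cpd 15 min RT → 50 nM TAMRA/BHQ-2 THF-abasic dsDNA substrate → kinetic fluorescence, 3 reads/60 s; delta(read3−read1) = reaction progress. No-enzyme buffer = negative control.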

[4] = Counterscreen for APE1 Inhibitors: Fluorescent Dye Displacement Validation Assay (AID 1707);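 also: plate controls were ThO with dsDNA and no compound for no effect and ThO without dsDNA for full effect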
Summary of the method: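 Loss of Thiazole Orange fluorescence marks promiscuous DNA binders. The dye (250 nM) is mixed with 50 nM abasic-site dsDNA in pH7.5 Tris buffer containing MgCl2, then compounds are added and emission is read once.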

[5] = biological target: Endonuclease 4 (Escherichia coli (strain K12)) (UniProt P0A6C1); test: Counterscreen for APE1 Inhibitors: qHTS Validation Assay for Inhibitors of Endonuclease IV (AID 1708); also: % is scaled to controls: 0 for no effect and ±100 for the full control effect
Summary of the method: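 Enzyme (2 nM) + compound, 15 min RT; add 50 nM TAMRA/BHQ-2 THF-site dsDNA; kinetic read ex525/em598, 3 reads/60 s; activity = read 3 − read 1. Buffer Tris pH 7.5, 50 mM NaCl, 2 mM MgCl2, DTT, Tween-20.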

[6] = qHTS for differential inhibitors of proliferation of Plasmodium falciparum line Dd2 (AID 1882); details: Potency: Plasmodium falciparum Dd2 proliferation inhibition;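 also: plate controls were DMSO vehicle for no effect and 0.29 µM artemisinin for full effect; nearly all actives have a fitted effect of over 65% in size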
Summary of the method: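 SYBR Green DNA fluorescence (ex 485, em 535 nm) after overnight lysis quantifies parasite growth; compound exposure lasted 72 h at 37 C on infected red cells at 2.5% hematocrit, 0.3% parasitemia (final). Artemisinin 0.29 uM and vehicle wells define normalization.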

[7] = biological target: ATP-dependent DNA helicase Q1 (Homo sapiens) (UniProt P46063); test: qHTS Validation Assay for Inhibitors of RecQ-Like Dna Helicase 1 (RECQ1) (AID 2353);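 also: plate controls were DMSO vehicle for no effect and enzyme-free control for full effect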
Summary of the method: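 RECQ1T1 50 nM; forked duplex (20 bp + 30-nt ss tails) 200 nM, ATP 2 mM final; pH 8.0, 2 mM MgCl2, 2.5 ug/ml poly(dI-dC); 15 min compound preincubation; discontinuous kinetic read over 2 h at RT.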

[8] = Validation screen for small molecules that induce DNA re-replication in MCF 10A normal breast cells (AID 463097); also: 0% is about no effect; nearly all actives have a fitted effect of over 60% in size
Summary of the method: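 Image-based qHTS: normal breast cells are incubated with compound for 48 hr, stained with Hoechst, and scanned for total nuclear fluorescence. Compounds raising the fraction of nuclei with elevated DNA content count as re-replication inducers.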

[9] = Quantitative high throughput screen for delayed death inhibitors of the malarial parasite plastid, 48 hour incubation (AID 488752); also: % is scaled to controls: 0 for no effect and ±100 for the full control effect; nearly all actives have a fitted effect of over 65% in size
Summary of the method: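 One-generation (48 h) growth assay: a decrease in luciferase signal from an integrated reporter in P. falciparum-infected red cells (0.1% parasitemia, 2% hematocrit) after compound exposure at 37 C indicates parasite inhibition.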

[10] = biological target: M-phase phosphoprotein 8 (Homo sapiens) (UniProt Q99549); test: qHTS Validation Assay for Inhibitors for MPP8 Chromodomain Interactions with Methylated Histone Tails (AID 488949);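 also: 50 nM MPP8 with 50 nM peptide preformed then compounds added for 30 min; AlphaScreen signal from MPP8 chromodomain bound to biotinylated H3K9me3 peptide; top concentration of the series differs between compounds; % is scaled to controls: 0 for no effect and ±100 for the full control effect; nearly all actives have a fitted effect of over 55% in size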
Summary of the method: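 50 nM MPP8 + 50 nM b-H3K9me3 peptide, PBS pH 7.4/0.01% Tween-20, 30 min RT; + cpd 30 min RT; + AlphaScreen donor/Ni-chelate acceptor beads 10 ug/mL final, 30 min dark; luminescence read.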

[11] = biological target: Transient receptor potential cation channel subfamily V member 1 (Homo sapiens) (UniProt Q8NER1); test: HTS Assay for Compounds that Act as Enhancers of the Vanilloid Receptor 1 (AID 488979); also: 0% is about no effect
Summary of the method: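 TRPV1-expressing cells loaded with Fluo-8 calcium dye; compounds added and calcium influx read kinetically for 3 min (agonist phase), then capsaicin at EC20 added and read 2 min more for enhancement. Fluorescence ex 480/em 520 nm.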

[12] = biological target: Galactokinase (Homo sapiens) (UniProt P51570); test: qHTS Validation Assay for Inhibitors of Human Galactokinase (GALK) (AID 493189); also: 0% is about no effect
Summary of the method: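 5 nM GALK / 100 uM galactose / 35 uM ATP, 20 mM HEPES pH8.0, 5 mM MgCl2, 60 mM NaCl, 1 mM DTT, 0.01% BSA (final). RT 1 h; Kinase-Glo Plus luminescence.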

[13] = Validation screen for small molecules that induce DNA re-replication in SW480 colon adenocarcinoma cells (AID 504364); also: 0% is about no effect
Summary of the method: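 Image-based DNA content read-out: Hoechst stain 40 min, total nuclear fluorescence intensity (ex 405 nm, em 500-530 nm) after 48 h compound exposure of 250 SW480 cells/well at 37 C, 5% CO2, versus DMSO vehicle.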

[14] = Primary qHTS for inhibitors of nuclear receptor binding SET domain protein 2 (NSD2) in an isogenic RCH-ACV NSD2 p.E1099K mutant (9B) (AID 1645876); also: nearly all actives have a fitted effect of over 70% in size; also: potency is read from the fitted curve at half-maximal effect
[15] = Primary qHTS for inhibitors of nuclear receptor binding SET domain protein 2 (NSD2) in an RCH-ACV wild type WT cells (2C) (AID 1645877); also: potency is read from the fitted curve at half-maximal effect; nearly all actives have a fitted effect of over 70% in size
[16] = biological target: Glutathione peroxidase 1 (Homo sapiens) (UniProt P07203); test: Primary qHTS Assay for Inhibitors of Recombinant Selenoprotein Glutathione Peroxidase 1 (GPX1) (AID 1845191); also: nearly all actives have a fitted effect of over 65% in size
Summary of the method: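 GPX1 10 nM, GR 100 nM, GSH 1 mM, NADPH 0.5 mM, CHP 0.5 mM (final). 30-min cpd preincubation, RT. Ex340/Em450 read t=0, t=15 min.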

[17] = biological target: Phospholipid hydroperoxide glutathione peroxidase GPX4 (Homo sapiens) (UniProt P36969); test: Primary qHTS Assay for Inhibitors of Recombinant Selenoprotein Glutathione Peroxidase 4 (GPX4) (AID 1845192); details: outcome: dose series up to 50 µM unless noted; also: nearly all actives have a fitted effect of over 65% in size; as to activity change, negative = inhibition: % is scaled to controls: 0 for no effect and ±100 for the full control effect
Summary of the method: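 qHTS, GR-coupled: GPX4 200 nM + cpd 30 min RT → GSH 1 mM, NADPH 0.5 mM, GR 100 nM → CHP 0.5 mM start; fluor 340/450 at t0 and t15 min; no-enzyme wells as control.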

[18] = qHTS drug screen for cell cycle checkpoint inhibitors in PARPi-resistant BRCA-mutant ovarian cancer cell lines. (AID 1963452; calls by dose curve); details: PEO1/OlaR viability, CellTiter-Glo luminescence, 96 h, stronger effect = lower value
Summary of the method: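 PEO1, PEO4 and PEO1/OlaR ovarian cancer cells, 600 per well, exposed 96 h at 37C to a dilution series. Viability read by CellTiter-Glo luminescence, normalized to DMSO and empty wells; activity summarized as Z-AUC.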

[19] = qHTS assay to identify inhibitors of the type 1 interferon - major histocompatibility complex class I in skeletal muscle: Counter screen cell viability and HiBit confirmation (AID 1347412); details: iHSKM muscle cells + IFN-b, HiBiT or CellTiter-Glo, 24 h; HiBiT; at 45.9 µM (top of the series); also: % is scaled to controls: 0 for no effect and ±100 for the full control effect; nearly all actives have a fitted effect of over 60% in size
Summary of the method: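 Luminescence read-out: Nano-Glo HiBiT lytic signal from C-terminally HiBiT-tagged HLA-B in CRISPR-edited human myoblasts, plus CellTiter Glo ATP as viability counter screen. IFN-beta 4.0 ng/ml; 24 hrs treatment at 37 C, 5% CO2.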

[20] = measured here: cell count channel max response
[21] = measured here: lipid channel max response
[22] = measured here: PEO1 parental Z-AUC

Sequence of Galactokinase (Homo sapiens) (P51570 whole entry, looked up): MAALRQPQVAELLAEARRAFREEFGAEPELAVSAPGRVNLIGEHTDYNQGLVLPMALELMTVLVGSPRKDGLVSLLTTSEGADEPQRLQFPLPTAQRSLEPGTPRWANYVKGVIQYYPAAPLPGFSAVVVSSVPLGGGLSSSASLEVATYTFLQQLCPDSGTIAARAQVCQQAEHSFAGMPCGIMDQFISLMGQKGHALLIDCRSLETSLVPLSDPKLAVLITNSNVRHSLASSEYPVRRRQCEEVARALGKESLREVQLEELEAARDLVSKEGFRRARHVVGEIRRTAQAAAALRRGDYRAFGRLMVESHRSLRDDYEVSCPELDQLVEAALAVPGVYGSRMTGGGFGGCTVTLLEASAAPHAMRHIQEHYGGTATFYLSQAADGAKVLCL
Sequence of ATP-dependent DNA helicase Q1 (Homo sapiens) (P46063 whole entry, looked up): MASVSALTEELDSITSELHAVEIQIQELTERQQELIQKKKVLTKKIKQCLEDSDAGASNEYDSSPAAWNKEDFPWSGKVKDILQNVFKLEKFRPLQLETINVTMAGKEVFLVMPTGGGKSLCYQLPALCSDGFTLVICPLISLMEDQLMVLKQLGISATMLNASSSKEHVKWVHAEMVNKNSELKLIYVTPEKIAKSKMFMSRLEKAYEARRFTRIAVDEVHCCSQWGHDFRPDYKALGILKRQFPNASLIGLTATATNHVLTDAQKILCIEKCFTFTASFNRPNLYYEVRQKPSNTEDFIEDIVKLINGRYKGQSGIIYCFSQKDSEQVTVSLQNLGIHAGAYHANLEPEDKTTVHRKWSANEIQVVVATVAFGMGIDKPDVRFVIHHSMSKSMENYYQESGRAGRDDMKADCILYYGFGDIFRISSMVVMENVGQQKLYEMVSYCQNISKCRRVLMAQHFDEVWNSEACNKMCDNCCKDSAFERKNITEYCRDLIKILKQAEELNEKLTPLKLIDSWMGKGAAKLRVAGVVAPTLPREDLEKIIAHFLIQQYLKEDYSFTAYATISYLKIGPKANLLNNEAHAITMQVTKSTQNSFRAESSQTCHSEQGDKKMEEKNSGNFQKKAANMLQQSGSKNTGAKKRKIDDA
Sequence of DNA repair nuclease/redox regulator APEX1 (Homo sapiens) (P27695 whole entry, looked up): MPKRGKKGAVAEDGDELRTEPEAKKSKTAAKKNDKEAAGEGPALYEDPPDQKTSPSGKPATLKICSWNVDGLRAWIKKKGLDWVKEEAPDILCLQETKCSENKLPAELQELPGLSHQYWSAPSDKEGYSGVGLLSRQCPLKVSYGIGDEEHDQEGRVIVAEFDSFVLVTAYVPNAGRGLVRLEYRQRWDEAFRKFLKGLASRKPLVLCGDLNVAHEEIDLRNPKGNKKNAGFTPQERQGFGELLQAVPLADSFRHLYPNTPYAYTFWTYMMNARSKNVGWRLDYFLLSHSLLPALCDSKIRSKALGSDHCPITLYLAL
Sequence of Transient receptor potential cation channel subfamily V member 1 (Homo sapiens) (Q8NER1 whole entry, looked up): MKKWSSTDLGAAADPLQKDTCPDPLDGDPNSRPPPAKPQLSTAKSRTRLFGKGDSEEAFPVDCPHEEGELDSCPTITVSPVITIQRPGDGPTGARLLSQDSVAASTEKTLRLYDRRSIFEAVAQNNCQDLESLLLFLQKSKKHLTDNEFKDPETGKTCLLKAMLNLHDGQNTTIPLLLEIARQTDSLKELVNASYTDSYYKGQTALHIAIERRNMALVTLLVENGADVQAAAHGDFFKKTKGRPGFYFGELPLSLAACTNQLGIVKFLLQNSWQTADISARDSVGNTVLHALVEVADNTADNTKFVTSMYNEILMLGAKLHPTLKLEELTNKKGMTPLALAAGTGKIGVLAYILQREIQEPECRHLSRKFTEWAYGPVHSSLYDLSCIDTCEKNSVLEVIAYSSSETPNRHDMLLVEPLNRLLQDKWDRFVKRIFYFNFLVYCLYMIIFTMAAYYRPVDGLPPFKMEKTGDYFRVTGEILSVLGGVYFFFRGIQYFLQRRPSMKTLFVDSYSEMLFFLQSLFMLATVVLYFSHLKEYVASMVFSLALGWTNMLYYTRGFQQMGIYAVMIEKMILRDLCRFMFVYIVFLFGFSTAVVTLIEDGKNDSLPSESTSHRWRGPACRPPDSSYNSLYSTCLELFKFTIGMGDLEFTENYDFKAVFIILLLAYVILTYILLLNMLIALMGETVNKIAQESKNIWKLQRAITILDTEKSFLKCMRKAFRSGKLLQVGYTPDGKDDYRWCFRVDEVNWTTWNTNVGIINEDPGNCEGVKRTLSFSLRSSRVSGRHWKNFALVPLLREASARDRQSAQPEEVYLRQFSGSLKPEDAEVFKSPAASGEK
Sequence of M-phase phosphoprotein 8 (Homo sapiens) (Q99549 whole entry, looked up): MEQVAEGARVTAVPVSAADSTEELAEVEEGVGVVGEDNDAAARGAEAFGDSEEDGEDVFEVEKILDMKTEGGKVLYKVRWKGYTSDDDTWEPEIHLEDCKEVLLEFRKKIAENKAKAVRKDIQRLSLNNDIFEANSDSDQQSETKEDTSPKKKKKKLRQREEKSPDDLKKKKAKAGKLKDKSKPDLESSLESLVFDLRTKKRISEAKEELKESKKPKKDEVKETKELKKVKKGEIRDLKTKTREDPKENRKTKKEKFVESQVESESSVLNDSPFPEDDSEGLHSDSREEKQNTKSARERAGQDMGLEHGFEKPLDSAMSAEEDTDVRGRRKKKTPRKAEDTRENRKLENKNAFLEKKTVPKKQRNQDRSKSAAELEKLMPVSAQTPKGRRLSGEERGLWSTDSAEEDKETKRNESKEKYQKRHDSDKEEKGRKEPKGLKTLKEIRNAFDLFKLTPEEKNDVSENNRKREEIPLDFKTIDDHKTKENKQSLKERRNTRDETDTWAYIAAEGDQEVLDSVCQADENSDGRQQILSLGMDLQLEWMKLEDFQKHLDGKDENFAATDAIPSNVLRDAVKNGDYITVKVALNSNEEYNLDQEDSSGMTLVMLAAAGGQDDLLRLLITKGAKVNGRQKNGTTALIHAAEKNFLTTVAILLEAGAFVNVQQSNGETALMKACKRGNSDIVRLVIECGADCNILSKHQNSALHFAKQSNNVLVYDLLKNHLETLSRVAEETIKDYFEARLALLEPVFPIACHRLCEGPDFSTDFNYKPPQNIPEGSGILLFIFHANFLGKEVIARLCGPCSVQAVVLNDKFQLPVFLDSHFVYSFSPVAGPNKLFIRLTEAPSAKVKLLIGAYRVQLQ
Sequence of Phospholipid hydroperoxide glutathione peroxidase GPX4 (Homo sapiens) (P36969 whole entry, looked up): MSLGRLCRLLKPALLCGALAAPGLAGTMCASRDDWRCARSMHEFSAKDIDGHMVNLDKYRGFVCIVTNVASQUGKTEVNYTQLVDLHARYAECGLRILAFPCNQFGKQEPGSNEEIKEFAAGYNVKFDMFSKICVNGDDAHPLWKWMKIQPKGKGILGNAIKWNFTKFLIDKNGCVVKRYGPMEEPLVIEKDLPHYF
Sequence of Glutathione peroxidase 1 (Homo sapiens) (P07203 whole entry, looked up): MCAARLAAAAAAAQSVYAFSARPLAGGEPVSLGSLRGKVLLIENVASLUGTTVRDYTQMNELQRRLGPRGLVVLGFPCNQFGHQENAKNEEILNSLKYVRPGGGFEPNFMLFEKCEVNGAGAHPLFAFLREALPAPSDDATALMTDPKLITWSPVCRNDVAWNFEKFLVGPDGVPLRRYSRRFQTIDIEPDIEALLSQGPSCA

O=C(Cc1ccc(Cl)c(Cl)c1)OCCN1CCCC1
-1.75%: max response [2, 20]
inactive: outcome [1] | activity change, negative = inhibition [2] 1.23% | Potency [3] | Potency [4] | outcome [5] | Potency [6] | Potency [7] | outcome [8] | Potency [9] | Potency [10] | outcome [11] | outcome [12] | outcome [13]
-0.355%: max response [2, 21]

CNC(=O)[C@H]1O[C@@H](n2cnc3c(NCc4cccc(I)c4)ncnc32)[C@H](O)[C@H]1O
56.8%: max response [2, 21]
inactive: outcome [1] | activity change, negative = inhibition [2] 1.11% | Potency [3] | Potency [4] | outcome [5] | Potency [6] | Potency [7] | outcome [8] | Potency [9] | Potency [10] | outcome [12] | outcome [13]
54.7%: max response [2, 20]

Cc1cn([C@H]2C[C@@H](N=[N+]=[N-])[C@@H](CO)O2)c(=O)[nH]c1=O
-8.16%: max response [2, 21]
inactive: outcome [1] | activity change, negative = inhibition [2] 0.117% | Potency [3] | Potency [4] | outcome [5] | Potency [6] | Potency [7] | outcome [8] | Potency [9] | Potency [10] | outcome [11] | outcome [12] | outcome [13]
-9.17%: max response [2, 20]

C[C@]12CCC(=O)C=C1CC[C@@H]1C2[C@@H](O)C[C@@]2(C)[C@H]1CC[C@]2(O)C(=O)CO (some centres not stated)
2.28% and 8.51%: max response [2, 20]
inactive: outcome [1] | activity change, negative = inhibition [2] 0.0073% and -1.01% | Potency [3] | Potency [4] | outcome [5] | Potency [6] | Potency [7] | outcome [8] | Potency [9] | Potency [10] | outcome [11] | outcome [12] | outcome [13]
2.14% and 9.17%: max response [2, 21]

C[C@H]1CC2[C@@H]3CCC4=CC(=O)C=C[C@]4(C)[C@@]3(F)[C@@H](O)C[C@]2(C)[C@@]1(O)C(=O)CO (some centres not stated)
active: Potency [3] 39.8 µM | Potency [15] 0.105 µM
inactive: outcome [1] | activity change, negative = inhibition [2] -0.272% | Potency [4] | outcome [5] | Potency [6] | Potency [7] | outcome [8] | Potency [9] | Potency [10] | outcome [12] | outcome [13] | Potency [14] | Potency [16] | Potency [17] | Z-AUC [18] -1.28
-0.45: Z-AUC [18, 22]
-0.996: Z-AUC ([18]; measured here: PEO4 Z-AUC)
-0.0442%: max response [2, 20]
0.965%: max response [2, 21]

C[C@@H](Oc1cc(C(=O)Nc2ccc(C(=O)N3CCN(C)CC3)cc2)nnc1N)c1c(Cl)ccc(F)c1Cl
active: Potency [14] 2.63 µM
-1.2: Z-AUC ([18]; measured here: PEO4 Z-AUC)
-1.08: Z-AUC [18, 22]
inactive: Potency [16] | Potency [17] | Z-AUC [18] -0.576 | activity change, negative = inhibition [19] -32.5%

NC(=O)c1cccc2c(NC(CN3CCC3)c3ccc(Cl)c(C(F)(F)F)c3)ncnc12 (configuration not stated)
active: Potency [14] 1.05 µM
inactive: Z-AUC [18] 0.286 | activity change, negative = inhibition [19] -0.923%
0.149: Z-AUC [18, 22]
0.205: Z-AUC ([18]; measured here: PEO4 Z-AUC)

CC(C)C1NC(=O)[C@H](CCCCN)NC(=O)[C@@H](Cc2c[nH]c3ccccc23)NC(=O)[C@H](Cc2ccc(O)cc2)NC(=O)[C@H](C)N(C)C(=O)[C@H](Cc2ccccc2)NC1=O (some centres not stated)
23%: max response [2, 21]
25.5%: max response [2, 20]
inactive: outcome [1] | activity change, negative = inhibition [2] 0.502% | Potency [3] | Potency [4] | outcome [5] | Potency [6] | Potency [7] | outcome [8] | Potency [9] | Potency [10] | outcome [11] | outcome [12] | outcome [13]
